Shown are actives, neighbours in structure and some others; about 4.2% of the full set was active somewhere.
DAX1 inh: blocks DAX1 repression of SF-1 activated StAR promoter; inhibition, % at 6.8 µM; HEK293T StAR-luciferase reporter, SF-1/DAX-1 repression relief; actives 1.1% (n = 370,000);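 active means inhibition above the mean over all tested compounds plus 3 SD, cut at about 3.6% in these data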;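 further: 0% = DAX-1 cells with DMSO and 100% = cells lacking DAX-1 with DMSO; higher inhibition means more luminescence from relief of DAX-1 repression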
SMARCA2 act: SMARCA2 function activation, primary screen; MG213 cells, MMTV-luciferase reporter, dexamethasone, overnight; activation, % at 9.1 µM; actives 1% (n = 370,000); in the data active means activation above about 7.8%;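 further: 0% = vehicle wells and 100% = reference activator wells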
hgDAF12 agonist: agonists of H. glycines DAF-12 nuclear receptor; HEK293 GAL4-hgDAF12 UAS-luciferase reporter, agonist luminescence; normalized to butyrate control; activation, % at 6.8 µM; actives 1.8% (n = 370,000); AID 687014;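 active means activation above a cutoff set at the mean of all screened compounds plus 3 SD, cut at about 10% in these data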;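 further: 0% = DMSO wells and 100% = sodium butyrate wells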
hcDAF-12 act: activators of H. contortus DAF-12 nuclear receptor | HEK293 hcDAF-12 lit1-tk-luc reporter, luminescence; 0% DMSO, 100% Δ7-dafachronic acid | activation, % at 6.8 µM | actives 1.4% (n = 370,000) | AID 652067;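 active means activation above the mean of all tested compounds plus 3 SD, cut at about 5.5% in these data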;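 further: 100% = response to 3 µM Δ7-dafachronic acid high control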
ssDAF12 agonist: activates DAF-12 receptor from parasite S. stercoralis | HEK293 ssDAF-12/GRIP1 lit1-tk-luc reporter, luminescence; % of 3 µM dafachronic acid response | activation, % at 6.8 µM | actives 1% (n = 370,000) | AID 652126;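 active means activation above the mean over all tested compounds plus 3 SD, cut at about 0.9% in these data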;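 further: 0% = DMSO-only wells and 100% = 3 µM delta7-dafachronic acid wells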
LXRb hcDAF ctr: activates human LXR-beta, counter-screen for hcDAF-12 agonists; activation, % at 6.8 µM; HEK293 Gal4-LXR tk-luc reporter, luminescence, 24 h; normalized: DMSO 0%, positive control 100%; 3,400 tested, under 10 active; shares compounds with hcDAF-12 act;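 active means mean percent activation of the reporter above a cutoff set as the average over tested compounds plus their standard deviation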
Target sequence (P55055 whole entry, looked up, the tested form may be a part): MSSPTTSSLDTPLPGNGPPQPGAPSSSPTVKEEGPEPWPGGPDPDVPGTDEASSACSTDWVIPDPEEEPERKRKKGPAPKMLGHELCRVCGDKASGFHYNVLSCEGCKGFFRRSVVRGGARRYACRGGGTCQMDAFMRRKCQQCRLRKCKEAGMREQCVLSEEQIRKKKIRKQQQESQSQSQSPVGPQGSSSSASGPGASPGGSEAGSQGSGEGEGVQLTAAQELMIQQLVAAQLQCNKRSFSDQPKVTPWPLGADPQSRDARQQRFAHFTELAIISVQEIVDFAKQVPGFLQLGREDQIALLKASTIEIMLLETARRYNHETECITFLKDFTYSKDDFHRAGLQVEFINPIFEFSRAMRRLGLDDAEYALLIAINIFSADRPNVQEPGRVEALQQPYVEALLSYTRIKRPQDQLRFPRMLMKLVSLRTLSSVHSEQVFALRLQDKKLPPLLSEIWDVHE
hcDAF12 conf: hcDAF-12 agonism, confirmation assay. actives 61% (n = 3,400). HEK293 hcDAF-12 lit1-tk-luc reporter, luminescence; % of Δ7-dafachronic acid response. activation, % at 6.8 µM. shares compounds with hcDAF-12 act. AID 743032;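 active means mean activation across triplicate tests above the threshold derived from the earlier primary screen, cut at about 5.5% in these data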;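 further: 0% = DMSO only wells and 100% = 3 µM Δ7-dafachronic acid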
* = called active by the depositor.

N/C(=N\OC(=O)c1ccccc1Cl)c1ccccn1 was read as DAX1 inh 3.0, SMARCA2 act -3.6, hgDAF12 agonist -1.9, hcDAF-12 act 7.0*, ssDAF12 agonist -0.3, LXRb hcDAF ctr 1.6 and hcDAF12 conf 11.1*.
COc1cccc2cc(C(=O)Nc3ccccc3C)/c(=N/O)oc12 was read as DAX1 inh 0.6, SMARCA2 act 4.5, hgDAF12 agonist 7.9, hcDAF-12 act 9.2*, ssDAF12 agonist 0.7, LXRb hcDAF ctr 0.2 and hcDAF12 conf 6.3*.
O=c1c2cc(F)ccc2[nH]c(=S)n1CCCN1CCOCC1 was read as DAX1 inh 0.1, SMARCA2 act -1.0, hgDAF12 agonist -1.6, hcDAF-12 act 10.6*, ssDAF12 agonist -2.0, LXRb hcDAF ctr -0.2 and hcDAF12 conf -0.7.
CCCN(CCC)CCNC(=O)c1cc2c(-c3ccc(Cl)cc3)nn(C)c2s1 was read as DAX1 inh 1.4, SMARCA2 act 0.5, hgDAF12 agonist 6.0, hcDAF-12 act 10.6*, ssDAF12 agonist 0.4, LXRb hcDAF ctr -0.1 and hcDAF12 conf 12.7*.
CCN(C[C@H]1N[C@@](CC)(C(=O)OC)[C@H]2C(=O)N(C)C(=O)[C@@H]12)C(=O)c1ccc(F)cc1 was read as DAX1 inh 0.6, SMARCA2 act -0.1, hgDAF12 agonist -3.9, hcDAF-12 act 12.5*, ssDAF12 agonist -1.0, LXRb hcDAF ctr -0.1 and hcDAF12 conf 2.9.
O=C(Nc1ccc(NC(=O)C2CC2)cn1)c1ccccc1Cl was read as DAX1 inh 0.7, SMARCA2 act 4.8, hgDAF12 agonist 4.4, hcDAF-12 act -2.0 and ssDAF12 agonist -0.3.
CC(C)(C)CCNc1nc(-c2ccccn2)nnc1-c1ccccc1 was read as hgDAF12 agonist -12.4, hcDAF-12 act -4.6 and ssDAF12 agonist -2.0.
`COc1cccc(NC(=O)C(Cc2ccccc2)NC(=O)C2CCC(C)CC2)c1` (stereo unspecified) gave DAX1 inh 0.5, SMARCA2 act -4.0, hgDAF12 agonist 6.4, hcDAF-12 act 8.6*, ssDAF12 agonist -1.0, LXRb hcDAF ctr -0.1 and hcDAF12 conf 2.0.
`N#CC1(c2ccccc2)CCCN1C(=O)c1ccccc1Br` (stereo unspecified) gave DAX1 inh -0.3, SMARCA2 act 0.9, hgDAF12 agonist -1.0, hcDAF-12 act 10.4*, ssDAF12 agonist -0.2, LXRb hcDAF ctr -0.2 and hcDAF12 conf 2.3.
CC1CCCC(C)N1C(=O)c1ccccc1 (stereo unspecified) was read as DAX1 inh -0.5, SMARCA2 act 2.3, hgDAF12 agonist -2.0, hcDAF-12 act 0.9 and ssDAF12 agonist -1.2.
For Cc1ccc(-c2cc(NC(=O)Cc3c(C)[nH]c4ccccc34)ccc2Nc2cccnc2)cc1 the results were DAX1 inh -1.8, SMARCA2 act -3.7, hgDAF12 agonist 0.9, hcDAF-12 act 1.8 and ssDAF12 agonist -1.2.
Screening N/C(=N\OC(=O)c1cccc(Cl)c1)c1ccccn1 returned DAX1 inh 3.9*, SMARCA2 act 4.5, hgDAF12 agonist 10.1, hcDAF-12 act 12.6*, ssDAF12 agonist 0.9, LXRb hcDAF ctr 1.5 and hcDAF12 conf 8.2*.
`Oc1ccccc1-c1nc(N2CCN(Cc3ccccc3)CC2)c2ccccc2n1` gave DAX1 inh 0.5, SMARCA2 act -4.6, hgDAF12 agonist 5.6, hcDAF-12 act 8.5*, ssDAF12 agonist 0.3, LXRb hcDAF ctr 0.2 and hcDAF12 conf 4.2.
Screening COc1cccc(CNC(=O)[C@H]2CCCN2C(=O)[C@H]2CCCN2C(=O)c2ccc(OC(F)(F)F)cc2)c1 returned DAX1 inh 0.6, SMARCA2 act -4.9, hgDAF12 agonist -0.2, hcDAF-12 act 0.1 and ssDAF12 agonist -0.8.
`COC(=O)[C@]12C[C@H](CC(=O)N3CCCC3)C(=O)N(CCc3ccc(OC)c(OC)c3)C1=C[C@H](C(C)(C)C)O[C@@H]2C` gave DAX1 inh -0.9, SMARCA2 act 0.5, hgDAF12 agonist 4.1, hcDAF-12 act -1.6 and ssDAF12 agonist -1.6.
COC(=O)[C@]12C[C@H](CC(=O)N3CCOCC3)C(=O)N(CCC3=CCCCC3)C1=C[C@H](C(C)C)O[C@@H]2C1CC1 was read as DAX1 inh -0.9, SMARCA2 act -4.0, hgDAF12 agonist -0.7, hcDAF-12 act -2.0 and ssDAF12 agonist -1.4.
For CCOC(=O)c1sc(=NC(=O)c2ccc(C)cc2)n(C)c1C the results were DAX1 inh 3.6, SMARCA2 act 6.2, hgDAF12 agonist 11.2*, hcDAF-12 act 9.7*, ssDAF12 agonist 1.2*, LXRb hcDAF ctr 0.6 and hcDAF12 conf 9.7*.
For Cc1ccc(-n2[nH]c(C)c(C=NC34CN5CN(CN(C5)C3)C4)c2=O)cc1C the results were DAX1 inh 1.2, SMARCA2 act -0.5, hgDAF12 agonist 1.3, hcDAF-12 act -1.1 and ssDAF12 agonist -1.3.
Screening CCOC(=O)c1sc(NC(C)=O)cc1C returned DAX1 inh 0.1, SMARCA2 act -3.4, hgDAF12 agonist 2.4, hcDAF-12 act -0.4 and ssDAF12 agonist -1.0.
Screening Cc1ccccc1N1CCN(C(=O)CCn2nnc3ccccc32)CC1 returned DAX1 inh 2.9, SMARCA2 act 3.3, hgDAF12 agonist 13.2*, hcDAF-12 act 8.5*, ssDAF12 agonist -0.4, LXRb hcDAF ctr 0.9 and hcDAF12 conf 6.4*.
For Cc1cccc(C)c1OCc1cccc(C2Nc3ccccc3C(=O)N2Cc2ccco2)c1 (stereo unspecified) the results were hgDAF12 agonist 4.1, hcDAF-12 act -0.9 and ssDAF12 agonist -2.1.
`Cc1ccccc1NC(=O)C[C@H]1CC[C@H]2[C@@H](COc3ccc(NC(=O)Nc4ccccc4)cc3C(=O)N2C)O1` gave DAX1 inh 1.0, SMARCA2 act -2.9, hgDAF12 agonist -1.9, hcDAF-12 act 1.6 and ssDAF12 agonist -0.3.
Screening COC(=O)C1=C(C)N(C)C(=NCc2cccc(C(F)(F)F)c2)NC1c1ccc(Cl)cc1 (stereo unspecified) returned DAX1 inh -0.8, SMARCA2 act -3.8, hgDAF12 agonist 2.5, hcDAF-12 act 0.4 and ssDAF12 agonist -1.0.
COc1ccccc1C(=O)O/N=C(\N)c1ccccn1 was read as DAX1 inh 2.1, SMARCA2 act -1.0, hgDAF12 agonist 8.1, hcDAF-12 act 10.8*, ssDAF12 agonist 2.7*, LXRb hcDAF ctr 1.3 and hcDAF12 conf 5.9*.
Screening O=C(NNC1=NCCCCC1)Nc1ccc(Cl)cc1 returned DAX1 inh 0.4, SMARCA2 act 1.8, hgDAF12 agonist 1.9, hcDAF-12 act -1.1 and ssDAF12 agonist 0.0.
c1ccc(COc2ccc(OCCN3CCCC3)cc2)cc1 was read as DAX1 inh 0.5, SMARCA2 act 0.0, hgDAF12 agonist 6.0, hcDAF-12 act 0.6 and ssDAF12 agonist -1.8.
